{
  "source": "PubChem BioAssay (NCATS)",
  "note": "Active and inactive are the calls of the source. Calls follow the shape of the full dose curve. Potency is read from the fitted curve at half-maximal effect.",
  "data": [
    {"target": "Catechol O-methyltransferase (Homo sapiens) (UniProt P21964)", "sequence (P21964 whole entry, looked up)": "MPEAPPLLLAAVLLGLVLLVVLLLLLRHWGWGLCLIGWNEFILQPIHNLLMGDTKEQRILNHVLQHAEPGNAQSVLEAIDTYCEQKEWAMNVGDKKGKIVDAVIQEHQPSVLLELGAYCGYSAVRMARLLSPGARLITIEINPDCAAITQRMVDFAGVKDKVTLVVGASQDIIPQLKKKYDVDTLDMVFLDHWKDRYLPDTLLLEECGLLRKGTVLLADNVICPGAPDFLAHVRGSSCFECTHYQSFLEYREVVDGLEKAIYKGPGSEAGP", "test": "Confirmatory Screen for Target Class Profiling of Small Molecule Inhibitors of Methyltransferases (AID 1745852); as to activity change, negative = inhibition: % is scaled to controls: 0 for no effect and ±100 for the full control effect", "conditions": "MTase-Glo luminescence, SAH detection, recombinant enzyme; measured here: COMT max response; stronger effect = lower value", "units": {"activity": "%"}, "values": [
      {"smiles": "Cc1ccc(NC(=O)N2CCc3c(c4ccccc4n3CC3CC3)C2)cc1", "activity": 6.89},
      {"smiles": "O=C(CCCc1nnc2n3nc(-c4ccccc4)nc3c3ccccc3n12)NCCN1CCCC1", "activity": 3.65},
      {"smiles": "COc1ccc(-c2[nH]ncc2CN2CC[C@H]3CC[C@@H](C2)N3)cc1", "activity": 11.4},
      {"smiles": "O=C1COc2ccc(-c3cccc(O)c3)nc2CN1Cc1ccc(C(F)(F)F)cc1", "activity": -39},
      {"smiles": "CCNc1nccc(N2CCC(CC(=O)N3CCN(c4ccccc4F)CC3)CC2)n1", "activity": 6.4},
      {"smiles": "COc1cccc(NC(=O)Cn2c(=O)oc3cc(S(=O)(=O)N4CCCC4)ccc32)c1", "activity": 3.1},
      {"smiles": "Cc1c(O)cc(O)c2c(=O)c(O)c(-c3ccc(O)c(O)c3)oc12", "activity": -46.7},
      {"smiles": "Cc1oc(C(=O)O)cc1COc1ccc2c(-c3ccccc3)cc(=O)oc2c1C", "activity": -34.8},
      {"smiles": "CC(C)Cn1c(=O)c2ccccc2n2c(=O)n(CC(=O)c3cccc(Cl)c3)nc12", "activity": -9.22},
      {"smiles": "COc1ccc(-c2cc3nc4c(c(=O)n3[nH]2)CN(C(=O)CN(C)S(=O)(=O)c2cnc[nH]2)CC4)cc1", "activity": -19.9},
      {"smiles": "COc1cccc(N2C(=O)c3cc4occc4n3CC2(C)C(=O)NC2CCCCCC2)c1", "note": "(stereo not drawn)", "activity": -4.86},
      {"smiles": "CN(CCc1nc2ccc(Cl)cc2[nH]1)c1cc(C2CC(O)C2)nc(N)n1", "note": "(stereo not drawn)", "activity": 4.84},
      {"smiles": "COc1ccc(CCNC(=O)c2ccc3c(=O)nc4c(-c5ccccc5)n[nH]n4c3c2)cc1OC", "activity": -11.8},
      {"smiles": "CCCCN1C(=O)c2cc(C(=O)NCCc3ccccc3Cl)nn2CC1(C)C(=O)NC1CCCC1", "note": "(stereo not drawn)", "activity": 0.497},
      {"smiles": "Cc1nc2c3ccccc3n3c(CCCC(=O)NCCCN(C)Cc4ccccc4)nnc3n2n1", "activity": -2.29},
      {"smiles": "Cn1ncc2c(N3CCN(S(N)(=O)=O)CC3)nc(C3CCCC3)nc21", "activity": -8.84},
      {"smiles": "COc1ccc(OC)c2c1cc1n2CC(C)(C(=O)NC2CCCCCC2)N(Cc2ccccn2)C1=O", "note": "(stereo not drawn)", "activity": 3.33},
      {"smiles": "CCCC1c2cccn2CCN1C(=O)Nc1cc(Cl)ccc1C", "note": "(stereo not drawn)", "activity": 1.08},
      {"smiles": "CCOC(=O)c1cccc(Nc2cc(C)nc3ccc(C)cc23)c1", "activity": -4.58},
      {"smiles": "COCCCNC(=O)c1cnc2n[nH]c(-c3ccccc3)c2n1", "activity": -62.1},
      {"smiles": "CN1CCC(N2C[C@@H]3C[C@H]2C(=O)N(CC2CC2)c2ccccc2O3)CC1", "activity": 4.01},
      {"smiles": "Cc1noc(C)c1-c1cc2c(cc(C)n2CCN(C)C)c(Nc2ccncn2)n1", "activity": -14.2},
      {"smiles": "COc1cccc(CN2CCCC3(CCN(c4cc(C)nc(N)n4)C3)C2)c1OC", "note": "(stereo not drawn)", "activity": -4.01}
    ]},
    {"target": "Guanidinoacetate N-methyltransferase (Homo sapiens) (UniProt Q14353)", "test": "Confirmatory Screen for Target Class Profiling of Small Molecule Inhibitors of Methyltransferases (AID 1745852); as to activity change, negative = inhibition: % is scaled to controls: 0 for no effect and ±100 for the full control effect", "conditions": "MTase-Glo luminescence, SAH detection, recombinant enzyme; activity change, negative = inhibition: at 57.3 µM (top of the series) unless noted; series mostly up to 57.3 µM", "values": [
      {"smiles": "COc1ccc(N2C(=O)c3ccc(-c4ccco4)n3CC2(C)C(=O)NCc2ccccc2)cc1OC", "note": "(stereo not drawn)", "activity change, negative = inhibition": "-2.41%"},
      {"smiles": "O=C(NCCc1ccccc1)c1ccc(CN2C(=O)CCn3nc(-c4ccccc4)cc32)cc1", "activity change, negative = inhibition": "0.906%"},
      {"smiles": "c1ccc(Cn2cc(CN3CCN(c4ccncc4)CC3)c(-c3cc4ccccc4o3)n2)cc1", "activity change, negative = inhibition": "12.1%"},
      {"smiles": "Cc1nc(NC(=O)C2CC(=O)N(c3n[nH]c4cc(Br)ccc34)C2)sc1C", "note": "(stereo not drawn)", "activity change, negative = inhibition": "3.17%"},
      {"smiles": "Cc1ccc(NS(=O)(=O)c2ccc3[nH]c(=O)[nH]c3c2)cc1F", "activity change, negative = inhibition": "-6.18%"},
      {"smiles": "CN1CCN(C)c2cnc(-c3cnn(Cc4ccccc4)c3)cc2C1", "activity change, negative = inhibition": "5.27% [at 85.7 µM]"},
      {"smiles": "CCCC1c2cccn2CCN1C(=O)NC1(CC(=O)OCC)CCCCC1", "note": "(stereo not drawn)", "activity change, negative = inhibition": "-0.613%"},
      {"smiles": "O=C(c1ccc(C2CCCNC2)cc1)N1CCN(c2ccncc2)CC1", "note": "(stereo not drawn)", "activity change, negative = inhibition": "2.03%"},
      {"smiles": "Cc1cnc(C2CCC2)n1C1CCN(C(=O)CCC2CCCC2)CC1", "activity change, negative = inhibition": "-7.84%"},
      {"smiles": "COc1ccc(OC)c(NC(=O)c2sc(=S)n3c2[nH]c(=O)c2ccc(Cl)cc23)c1", "Potency": "24.1 µM (active)"},
      {"smiles": "Cc1noc2c(N3CCOCC3)cc(-c3cccs3)nc12", "activity change, negative = inhibition": "2.07% [at 85.7 µM]"},
      {"smiles": "COc1cccc(-c2cccc(C(=O)N3C[C@H](CO)C[C@H](CN(C)C)C3)c2)c1", "activity change, negative = inhibition": "2.08%"},
      {"smiles": "CCCC1c2cccn2CCN1C(=O)Nc1ccc(Br)cc1", "note": "(stereo not drawn)", "activity change, negative = inhibition": "-4.2%"},
      {"smiles": "O=C(Nc1ccc2ncnc(N3CCCCC3)c2c1)c1cc(F)ccc1F", "Potency": "21.5 µM (active)"},
      {"smiles": "CC(C)CCNC(=O)c1ccc2c(=O)[nH]c3c(C(=O)NC(C)C)sc(=S)n3c2c1", "Potency": "27.1 µM (active)"},
      {"smiles": "COc1ccc2[nH]c(CNc3cc(C4CC(N)C4)nc(C)n3)cc2c1", "note": "(stereo not drawn)", "activity change, negative = inhibition": "1.53%"},
      {"smiles": "CCC1CCCCN1CCCNC(=O)Cn1ccc2cc(S(=O)(=O)N3CCCCC3)ccc21", "note": "(stereo not drawn)", "activity change, negative = inhibition": "0%"},
      {"smiles": "Cc1ccc(NC(=O)N2CCc3c(c4ccccc4n3CC3CC3)C2)cc1", "activity change, negative = inhibition": "14.5%"},
      {"smiles": "O=C(CCCc1nnc2n3nc(-c4ccccc4)nc3c3ccccc3n12)NCCN1CCCC1", "activity change, negative = inhibition": "0%"},
      {"smiles": "COc1ccc(-c2[nH]ncc2CN2CC[C@H]3CC[C@@H](C2)N3)cc1", "activity change, negative = inhibition": "7.93%"},
      {"smiles": "O=C1COc2ccc(-c3cccc(O)c3)nc2CN1Cc1ccc(C(F)(F)F)cc1", "activity change, negative = inhibition": "-7.53% [at 85.7 µM]"},
      {"smiles": "CCNc1nccc(N2CCC(CC(=O)N3CCN(c4ccccc4F)CC3)CC2)n1", "activity change, negative = inhibition": "4.58%"},
      {"smiles": "COc1cccc(NC(=O)Cn2c(=O)oc3cc(S(=O)(=O)N4CCCC4)ccc32)c1", "activity change, negative = inhibition": "0.138%"},
      {"smiles": "Cc1c(O)cc(O)c2c(=O)c(O)c(-c3ccc(O)c(O)c3)oc12", "Potency": "24.1 µM (active)"},
      {"smiles": "Cc1oc(C(=O)O)cc1COc1ccc2c(-c3ccccc3)cc(=O)oc2c1C", "Potency": "27.1 µM (active)"},
      {"smiles": "CC(C)Cn1c(=O)c2ccccc2n2c(=O)n(CC(=O)c3cccc(Cl)c3)nc12", "activity change, negative = inhibition": "-5.46%"},
      {"smiles": "COc1ccc(-c2cc3nc4c(c(=O)n3[nH]2)CN(C(=O)CN(C)S(=O)(=O)c2cnc[nH]2)CC4)cc1", "Potency": "21.5 µM (active)"},
      {"smiles": "COc1cccc(N2C(=O)c3cc4occc4n3CC2(C)C(=O)NC2CCCCCC2)c1", "note": "(stereo not drawn)", "activity change, negative = inhibition": "-2.57%"},
      {"smiles": "CN(CCc1nc2ccc(Cl)cc2[nH]1)c1cc(C2CC(O)C2)nc(N)n1", "note": "(stereo not drawn)", "activity change, negative = inhibition": "2.73%"},
      {"smiles": "COc1ccc(CCNC(=O)c2ccc3c(=O)nc4c(-c5ccccc5)n[nH]n4c3c2)cc1OC", "Potency": "0.0961 µM (active)"},
      {"smiles": "CCCCN1C(=O)c2cc(C(=O)NCCc3ccccc3Cl)nn2CC1(C)C(=O)NC1CCCC1", "note": "(stereo not drawn)", "activity change, negative = inhibition": "0%"},
      {"smiles": "Cc1nc2c3ccccc3n3c(CCCC(=O)NCCCN(C)Cc4ccccc4)nnc3n2n1", "activity change, negative = inhibition": "0%"},
      {"smiles": "Cn1ncc2c(N3CCN(S(N)(=O)=O)CC3)nc(C3CCCC3)nc21", "activity change, negative = inhibition": "-4.64%"},
      {"smiles": "COc1ccc(OC)c2c1cc1n2CC(C)(C(=O)NC2CCCCCC2)N(Cc2ccccn2)C1=O", "note": "(stereo not drawn)", "outcome": "inactive"},
      {"smiles": "CCCC1c2cccn2CCN1C(=O)Nc1cc(Cl)ccc1C", "note": "(stereo not drawn)", "outcome": "inactive"},
      {"smiles": "CCOC(=O)c1cccc(Nc2cc(C)nc3ccc(C)cc23)c1", "activity change, negative = inhibition": "0%"},
      {"smiles": "COCCCNC(=O)c1cnc2n[nH]c(-c3ccccc3)c2n1", "Potency": "39.3 µM (active)"},
      {"smiles": "CN1CCC(N2C[C@@H]3C[C@H]2C(=O)N(CC2CC2)c2ccccc2O3)CC1", "activity change, negative = inhibition": "2.68% [at 85.7 µM]"},
      {"smiles": "Cc1noc(C)c1-c1cc2c(cc(C)n2CCN(C)C)c(Nc2ccncn2)n1", "activity change, negative = inhibition": "-6.67% [at 85.7 µM]"},
      {"smiles": "COc1cccc(CN2CCCC3(CCN(c4cc(C)nc(N)n4)C3)C2)c1OC", "note": "(stereo not drawn)", "activity change, negative = inhibition": "-7.75%"}
    ]}
  ]
}
